Measurements taken from PubChem BioAssay.

Experiments:
[1] = system: Human papillomavirus type 1a protein E7 (residues 44-93); experiment: HPV1a E7 fragment binders on microarrays, primary screen, biochemical, small-molecule microarray, residues 44-93, 635 nm fluorescence (AID 1108); conditions: small-molecule microarray binding, fluorescence 635 nm; higher = more signal;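 note: E7 fragment applied at 1 µg/mL in TBST for 1 h at 4 C; score combines spot fluorescence with its signal to noise ratio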
[2] = modulators of HCV replicon luciferase signal, primary screen, HCV replication inhibitor project, Huh7 cells, luciferase reporter (AID 1109); conditions: 48 h, higher = more signal;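 note: huh7 hepatoma cells harbouring a luciferase neomycin HCV replicon reporter; luciferase luminescence as measure of HCV replicon replication; test concentration not given here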
[3] = biological target: Left-right determination factor 2 (Homo sapiens) (UniProt O00292); experiment: LEFTY2 binders on small-molecule microarrays, primary screen, biochemical, small-molecule microarray, 635 nm fluorescence scan (AID 1110); conditions: LEFTY2 binding, higher = more signal
[4] = biological target: Calmodulin-1 (Homo sapiens) (UniProt P0DP23); experiment: CALM1 binders on microarrays, EGTA buffer, profiling panel, biochemical, small-molecule microarray, Cy5-labelled CALM1 (AID 1111); conditions: Cy5-CALM1 binding fluorescence, higher = more signal;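 note: labelled calmodulin applied in Tris saline Tween buffer holding calcium plus EGTA and DTT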
[5] = biological target: Calmodulin-1 (Homo sapiens) (UniProt P0DP23); experiment: calcium-bound CALM1 binders on microarrays, profiling panel, artefact control for SMM control-protein annotation, biochemical, small-molecule microarray, Cy5-labelled CALM1, plus calcium (AID 1112); conditions: Cy5-CALM1 binding fluorescence, higher = more signal;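 note: score merges spot fluorescence with signal to noise from triplicate slides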
[6] = small-molecule microarray binders of probe aWnt5a, primary screen, biochemical, biotinylated probe, 635/667 nm fluorescence (AID 1113); conditions: higher = more signal;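 note: score merges 667 nm fluorescence intensity with signal-to-noise per printed feature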
[7] = small-molecule microarray binders of probe aShh, primary screen, biochemical, biotinylated probe, 635/667 nm fluorescence (AID 1114); conditions: higher = more signal;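 note: probe is biotin-labelled aShh protein from a stem cell growth factor screen; measures binding of labelled protein to compounds printed on the slide; score merges feature fluorescence at 667 nm with signal-to-noise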
[8] = small-molecule microarray binders of probe aNog, primary screen, biochemical, biotinylated probe, 635/667 nm fluorescence (AID 1115); conditions: higher = more signal;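 note: probe is biotinylated aNog protein used at 0.15 µg/mL for 1 h at 4 C; z-score combines 667 nm fluorescence of each spot with its signal to noise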
[9] = biological target: Torsin-1A-interacting protein 1 (Homo sapiens) (UniProt Q5JTV8); experiment: LAP1 binders from COS7 cell lysate, primary screen, small-molecule microarray, 635/667 nm fluorescence (AID 1116); conditions: COS7-hLAP1 lysate binding, 635 nm fluorescence, higher = more signal
[10] = biological target: Alpha-bungarotoxin (Bungarus multicinctus) (UniProt P60615); experiment: alpha-bungarotoxin binders on microarray, profiling panel, artefact control for SMM control protein annotation, biochemical, small-molecule microarray, Alexa647 label, 635/667 nm fluorescence (AID 1117); conditions: alpha-BTX-A647 binding fluorescence, higher = more signal
Sequence of Alpha-bungarotoxin (Bungarus multicinctus) (P60615 whole entry, looked up): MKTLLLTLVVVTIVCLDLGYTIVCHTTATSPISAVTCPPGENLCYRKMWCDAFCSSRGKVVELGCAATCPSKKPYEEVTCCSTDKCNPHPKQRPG

Sequence of Torsin-1A-interacting protein 1 (Homo sapiens) (Q5JTV8 whole entry, looked up): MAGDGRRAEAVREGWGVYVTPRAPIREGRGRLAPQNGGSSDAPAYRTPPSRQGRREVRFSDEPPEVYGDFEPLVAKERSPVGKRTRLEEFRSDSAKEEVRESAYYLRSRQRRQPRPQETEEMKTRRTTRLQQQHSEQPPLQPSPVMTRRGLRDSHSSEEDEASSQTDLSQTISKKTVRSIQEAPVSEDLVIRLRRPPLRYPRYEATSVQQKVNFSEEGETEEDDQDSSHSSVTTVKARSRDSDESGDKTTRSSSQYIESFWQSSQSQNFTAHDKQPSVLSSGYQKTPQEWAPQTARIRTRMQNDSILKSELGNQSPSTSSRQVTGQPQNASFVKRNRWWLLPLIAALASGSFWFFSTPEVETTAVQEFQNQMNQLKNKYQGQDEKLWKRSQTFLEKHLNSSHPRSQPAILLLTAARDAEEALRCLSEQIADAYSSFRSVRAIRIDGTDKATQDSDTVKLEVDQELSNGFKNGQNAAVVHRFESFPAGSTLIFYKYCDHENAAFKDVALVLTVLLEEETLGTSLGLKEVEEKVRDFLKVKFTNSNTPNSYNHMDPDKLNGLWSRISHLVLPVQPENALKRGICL
Sequence of Left-right determination factor 2 (Homo sapiens) (O00292 whole entry, looked up): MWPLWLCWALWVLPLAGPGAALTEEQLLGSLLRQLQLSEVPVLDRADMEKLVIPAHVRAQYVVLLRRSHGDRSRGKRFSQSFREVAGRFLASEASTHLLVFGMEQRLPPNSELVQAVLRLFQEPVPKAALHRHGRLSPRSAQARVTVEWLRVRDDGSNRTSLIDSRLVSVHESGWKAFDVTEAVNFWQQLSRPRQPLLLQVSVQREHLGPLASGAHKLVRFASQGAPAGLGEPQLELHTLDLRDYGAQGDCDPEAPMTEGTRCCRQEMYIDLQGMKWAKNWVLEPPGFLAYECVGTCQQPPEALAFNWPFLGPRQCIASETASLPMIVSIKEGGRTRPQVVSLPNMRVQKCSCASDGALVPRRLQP

CC(=O)NCCCC[C@@H]1NC(=O)[C@@H]2C[C@H](C(=O)NCc3ccc(F)cc3)[C@H](c3ccc(O)cc3)N2C1=O
composite z-score [1]: 0.0999 | z-score [2]: -0.673 | composite z-score [3]: 0.591 | composite z-score [4]: 0.0633 | composite z-score [5]: -0.72 | composite z-score [6]: -0.103 | composite z-score [7]: 0.785 | composite z-score [8]: -0.314 | composite z-score [9]: 0.362 | composite z-score [10]: 0.346

C=C(CCCC)C(=O)CC[C@H](OC(C)=O)c1ccc(CO)o1
composite z-score [1]: 0.478 | z-score [2]: -0.72 | composite z-score [3]: -0.0361 | composite z-score [4]: -0.933 | composite z-score [5]: -1.06 | composite z-score [6]: -0.0182 | composite z-score [7]: 0.13 | composite z-score [8]: -0.196 | composite z-score [9]: 1.43 | composite z-score [10]: -0.28

CC(C)(C)OC(=O)CC[C@]1(C(=O)NCC(O)CO)N=C(c2ccc(OCCCO)cc2)O[C@H]1c1ccccc1CN=[N+]=[N-] (stereo not given in full)
composite z-score [1]: 0.29 | z-score [2]: 1.15 | composite z-score [3]: -0.167 | composite z-score [4]: 2.52 | composite z-score [5]: 0.909 | composite z-score [6]: 0.25 | composite z-score [7]: 0.541 | composite z-score [8]: -0.524 | composite z-score [9]: 3.82 | composite z-score [10]: 2.42

O=C1O[C@H](c2ccccc2)[C@H](c2ccccc2)N2[C@H]1[C@@H](C(=O)NC[C@H](O)c1ccccc1)[C@]1(C(=O)Nc3ccc(C#CC4=CCCCC4)cc31)[C@H]2c1ccc(O)cc1
composite z-score [1]: 1.38 | z-score [2]: -2.02 | composite z-score [3]: 0.538 | composite z-score [4]: 0.784 | composite z-score [5]: -0.566 | composite z-score [6]: -0.0403 | composite z-score [7]: -0.0146 | composite z-score [8]: 0.0129 | composite z-score [9]: 0.705 | composite z-score [10]: 1.52

[N-]=[N+]=Nc1ccccc1[C@@H]1OC(c2ccc(OCCCO)cc2)=N[C@]1(CCS(=O)(=O)c1ccccc1)C(=O)N1CCCCC1
composite z-score [1]: 1.22 | z-score [2]: 0.0018 | composite z-score [3]: -0.175 | composite z-score [4]: 2.16 | composite z-score [5]: 1.26 | composite z-score [6]: 0.129 | composite z-score [7]: 0.408 | composite z-score [8]: 0.755 | composite z-score [9]: 1.79 | composite z-score [10]: 3.01

[N-]=[N+]=NCc1ccccc1[C@@H]1OC(c2ccc(OCCCO)cc2)=N[C@]1(Cc1ccccc1N=[N+]=[N-])C(N)=O
composite z-score [1]: 1.43 | z-score [2]: -0.613 | composite z-score [3]: -0.0808 | composite z-score [4]: 2.02 | composite z-score [5]: 1.11 | composite z-score [6]: -0.0478 | composite z-score [7]: 0.593 | composite z-score [8]: 1.49 | composite z-score [9]: 0.804 | composite z-score [10]: 2.66

O=P(NCC1(CC2(c3ccccc3)CO2)CC1)(c1ccccc1)c1ccccc1 (stereo not given)
composite z-score [1]: -0.498 | z-score [2]: -1.17 | composite z-score [3]: -1.79 | composite z-score [4]: -0.0905 | composite z-score [5]: 0.388 | composite z-score [6]: -0.0384 | composite z-score [7]: 0.826 | composite z-score [8]: -0.45 | composite z-score [9]: -0.225 | composite z-score [10]: -0.879

CCCC[C@@H]1C[C@H]1[C@@H](NC(=O)c1ccccc1)c1ccc(-c2ccccc2)cc1
composite z-score [1]: 1.34 | z-score [2]: -2.9 | composite z-score [3]: 0.0692 | composite z-score [4]: 0.232 | composite z-score [5]: 0.596 | composite z-score [6]: 0.0375 | composite z-score [7]: 0.1 | composite z-score [8]: -0.421 | composite z-score [9]: 0.0036 | composite z-score [10]: 0.805

Cc1ccc(S[C@]2(C(=O)NCCCN(C)C)CC(=O)N(Cc3ccccc3)[C@@H]2c2ccc(CO)cc2)cc1
composite z-score [1]: -0.364 | z-score [2]: -1.7 | composite z-score [3]: -1.03 | composite z-score [4]: -0.676 | composite z-score [5]: -0.674 | composite z-score [6]: -0.184 | composite z-score [7]: -0.145 | composite z-score [8]: 0.604 | composite z-score [9]: 1.17 | composite z-score [10]: 0.75

CO[C@H]1O[C@H](CO)[C@@H](OC(=O)Nc2ccc3c(c2)OCO3)[C@H](OC(=O)Nc2ccc3c(c2)OCO3)[C@H]1OC(=O)Nc1ccc2c(c1)OCO2
composite z-score [1]: 1.45 | z-score [2]: -0.36 | composite z-score [3]: 0.265 | composite z-score [4]: 1.52 | composite z-score [5]: -0.623 | composite z-score [6]: 0.0037 | composite z-score [7]: 0.503 | composite z-score [8]: 0.961 | composite z-score [9]: 1.21 | composite z-score [10]: 0.477

CN1C(=O)C2C(C1=O)C1C=C(c3ccc(CO)cc3)C2C(C2CC2)N1Cc1sc2ccccc2c1Cl (stereo not given)
composite z-score [1]: 0.946 | z-score [2]: -1.58 | composite z-score [3]: 0.545 | composite z-score [4]: 2.06 | composite z-score [5]: 0.398 | composite z-score [6]: 0.0561 | composite z-score [7]: 0.079 | composite z-score [8]: -0.186 | composite z-score [9]: 2.06 | composite z-score [10]: 2.87

CCCNC(=O)[C@@]1(C)c2ccccc2C(=O)N(Cc2cc(F)cc(C(F)(F)F)c2)[C@H]1c1ccc(CO)cc1
composite z-score [1]: 0.843 | z-score [2]: -0.372 | composite z-score [3]: -0.742 | composite z-score [4]: 0.685 | composite z-score [5]: 0.499 | composite z-score [6]: -0.0405 | composite z-score [7]: 0.0469 | composite z-score [8]: 1.03 | composite z-score [9]: 0.296 | composite z-score [10]: -0.0457

CCCCCN1CC=CC23O[C@@H]4C=CCCOC(=O)C4[C@H]2C(=O)N(CCCO)[C@@H]3C1=O (stereo not given in full)
composite z-score [1]: -0.337 | z-score [2]: -0.726 | composite z-score [3]: -0.43 | composite z-score [4]: -0.162 | composite z-score [5]: -0.591 | composite z-score [6]: -0.198 | composite z-score [7]: -0.283 | composite z-score [8]: -0.0125 | composite z-score [9]: -0.643 | composite z-score [10]: -0.546

CC(C)C(O)C1C=CC2C(=O)N(C)C(=O)C2N1N1CCCCC1 (stereo not given)
composite z-score [1]: 0.471 | z-score [2]: 0.279 | composite z-score [3]: 0.223 | composite z-score [4]: 0.372 | composite z-score [5]: -0.387 | composite z-score [6]: -0.0462 | composite z-score [7]: 0.0723 | composite z-score [8]: 0.693 | composite z-score [9]: 0.815 | composite z-score [10]: 0.502

COC(=O)c1c2oc(c1C(=O)OC)C(=O)N[C@H](Cc1ccccc1)Cn1nncc1C1(CCCCC1)NC(=O)N[C@H](CO)CC2
composite z-score [1]: 0.613 | z-score [2]: -0.398 | composite z-score [3]: 0.0801 | composite z-score [4]: -0.16 | composite z-score [5]: -0.661 | composite z-score [6]: -0.0179 | composite z-score [7]: -0.138 | composite z-score [8]: -0.308 | composite z-score [9]: -0.208 | composite z-score [10]: -0.181

O=C1C2C=CC(C(O)C3CC=CCC3)N(n3cnnc3)C2C(=O)N1Cc1ccccc1 (stereo not given)
composite z-score [1]: -0.318 | z-score [2]: -0.151 | composite z-score [3]: -0.49 | composite z-score [4]: -0.292 | composite z-score [5]: -0.92 | composite z-score [6]: -0.154 | composite z-score [7]: 0.0684 | composite z-score [8]: 0.336 | composite z-score [9]: 0.752 | composite z-score [10]: 0.365
